Assay results reported in PubChem BioAssay (NCI).
The panel holds about 83,000 compounds, 20% with a hit somewhere; the sample as a whole holds those more often.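 For each line, cells grew in 96-well plates with the test compound present at a single concentration for 48 hours.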 Calls of active or inactive are those of the source. How the source made its calls: active means growth percent below 10; inactive means the rest.

How the values were obtained:
Test in all cases: NCI-60 one-dose screen, 48 h (100 = growth as untreated, 0 = no growth, -100 = all killed)
Details in all cases: 10 µM unless noted
DU-145 prostate = system: DU-145 prostate
K-562 leukemia = system: K-562 leukemia
MALME-3M melanoma = system: MALME-3M melanoma
MDA-MB-231 breast = system: MDA-MB-231 breast
RXF 393 renal = system: RXF 393 renal
SF-268 CNS = system: SF-268 CNS
SF-295 CNS = system: SF-295 CNS
SF-539 CNS = system: SF-539 CNS
UACC-257 melanoma = system: UACC-257 melanoma
M14 melanoma = system: M14 melanoma
HCT-15 colon = system: HCT-15 colon
HT29 colon = system: HT29 colon
SNB-75 CNS = system: SNB-75 CNS
SNB-19 CNS = system: SNB-19 CNS
U251 CNS = system: U251 CNS
PC-3 prostate = system: PC-3 prostate
SK-MEL-5 melanoma = system: SK-MEL-5 melanoma
UACC-62 melanoma = system: UACC-62 melanoma
LOX IMVI melanoma = system: LOX IMVI melanoma
SK-MEL-28 melanoma = system: SK-MEL-28 melanoma

Measured: growth

COc1cccc(-c2nn(-c3ccccc3)cc2-c2ccnc(-c3cccnc3)c2)c1
inactive: DU-145 prostate 104% | K-562 leukemia 81.2% | MALME-3M melanoma 83% | MDA-MB-231 breast 86.8% | RXF 393 renal 107% | SF-268 CNS 94.9% | SF-295 CNS 89.2% | SF-539 CNS 90.1% | UACC-257 melanoma 117% | M14 melanoma 92.8% | HCT-15 colon 89.6% | HT29 colon 96.7% | SNB-75 CNS 93% | SNB-19 CNS 97.6% | U251 CNS 104% | PC-3 prostate 70.6% | SK-MEL-5 melanoma 81.2% | UACC-62 melanoma 86.6% | LOX IMVI melanoma 87.4% | SK-MEL-28 melanoma 100%

CCCCCC(C)(O)C(C(=O)O)c1ccccc1 (stereo not given)
inactive: DU-145 prostate 114% | K-562 leukemia 121% | MALME-3M melanoma 93.9% | MDA-MB-231 breast 102% | RXF 393 renal 110% | SF-268 CNS 107% | SF-295 CNS 103% | SF-539 CNS 95.4% | UACC-257 melanoma 102% | M14 melanoma 96.7% | HCT-15 colon 106% | HT29 colon 101% | SNB-75 CNS 94.5% | SNB-19 CNS 97.1% | U251 CNS 99.2% | PC-3 prostate 93.2% | SK-MEL-5 melanoma 101% | UACC-62 melanoma 103% | LOX IMVI melanoma 102% | SK-MEL-28 melanoma 98.4%

COc1cccc(C(=O)Nc2cccc(NC(=O)c3ccccn3)c2)c1
inactive: DU-145 prostate 109% | K-562 leukemia 90.5% | MALME-3M melanoma 94.4% | MDA-MB-231 breast 105% | RXF 393 renal 115% | SF-268 CNS 96.9% | SF-295 CNS 91.6% | SF-539 CNS 104% | UACC-257 melanoma 109% | M14 melanoma 87.9% | HCT-15 colon 90.7% | HT29 colon 93.1% | SNB-75 CNS 90.3% | SNB-19 CNS 108% | U251 CNS 109% | PC-3 prostate 98.3% | SK-MEL-5 melanoma 97.3% | UACC-62 melanoma 96.3% | LOX IMVI melanoma 95.2% | SK-MEL-28 melanoma 97.5%
